Among the data in PubChem BioAssay (EPA / NIEHS) are outcome and AC50 values, retold here.

Read-out in assay [1]: Phosphatase and tensin (PTEN), PTEN (gene 5728)
The assay can be described thus: LTEA_HepaRG_PTEN: Life Technologies and Expression Analysis (LTEA) Assay for Phosphatase and tensin (PTEN) using HepaRG (AID 2283523). As to conditions: mRNA level, 48 h; actives raise or lower the signal. The essentials:
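HepaRG, 48 h exposure, 8-pt half-log series from 100 uM top, 0.5% DMSO vehicle, duplicates. Readout: Fluidigm qRT-PCR of PTEN transcript; housekeeping normalization (ACTB, GAPDH, POLR2A). Gain or loss fitted relative to DMSO baseline.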

Read-out in assay [2]: solute carrier (SLC22A1), SLC22A1 (gene 6580)
The experiment in a line: LTEA_HepaRG_SLC22A1: Life Technologies and Expression Analysis (LTEA) Assay for solute carrier (SLC22A1) using HepaRG (AID 2283524). The note with it: mRNA level, 48 h; actives raise or lower the signal. Summed up:
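qRT-PCR readout (TaqMan, Fluidigm arrays) of SLC22A1 transcript, normalized to three housekeeping genes; bidirectional curve fit relative to 0.5% DMSO vehicle. Differentiated human HepaRG cells, 48 h chemical exposure, top concentration 100 uM, half-log steps, eight points.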

Read-out in assay [3]: Nuclear factor erythroid 2-related factor 2 (Homo sapiens) (UniProt Q16236)
The experiment in a line: LTEA_HepaRG_NFE2L2: Life Technologies and Expression Analysis (LTEA) Assay for Nuclear factor erythroid 2-related factor 2 (NFE2L2) Transcription Factor using HepaRG (AID 2283527).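 Further: TaqMan qRT-PCR transcript level normalised to ACTB GAPDH and POLR2A housekeeping genes.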 The note with it: mRNA level, 48 h; actives raise or lower the signal. The essentials: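 HepaRG, 48 h dosing, 8-pt half-log series from 100 uM in 0.5% DMSO, duplicates. Read-out: NFE2L2 mRNA by qRT-PCR (ACTB/GAPDH/POLR2A normalization). Bidirectional curve fit vs DMSO baseline.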

Read-out in assay [4]: succinate dehydrogenase complex iron sulfur subunit B (SDHB), SDHB (gene 6390)
The assay can be described thus: LTEA_HepaRG_SDHB: Life Technologies and Expression Analysis (LTEA) Assay for succinate dehydrogenase complex iron sulfur subunit B (SDHB) using HepaRG (AID 2283528). As to conditions: mRNA level, 48 h; actives raise or lower the signal. The essentials: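 Readout is SDHB transcript level by qRT-PCR, normalised to three housekeeping genes and fitted bidirectionally against 0.5% DMSO vehicle. Human HepaRG cells were treated for 48 h at up to 100 uM.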

Read-out in assay [5]: Signal transducer and activator of transcription 3 (Homo sapiens) (UniProt P40763)
The assay can be described thus: LTEA_HepaRG_STAT3: Life Technologies and Expression Analysis (LTEA) Assay for Signal transducer and activator of transcription (STAT3) using HepaRG (AID 2283529). The note with it: mRNA level, 48 h; actives raise or lower the signal. Summed up: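 HepaRG, 48 h exposure, 8-pt half-log series (top 100 uM), 0.5% DMSO vehicle, duplicates. Readout: STAT3 transcript by Fluidigm qRT-PCR, housekeeping-normalized; bidirectional fit vs DMSO baseline.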

Read-out in assay [6]: solute carrier (SLCO1B1), SLCO1B1 (gene 10599)
The experiment in a line: LTEA_HepaRG_SLCO1B1: Life Technologies and Expression Analysis (LTEA) Assay for solute carrier (SLCO1B1) using HepaRG (AID 2283530). The note with it: mRNA level, 48 h; actives raise or lower the signal. Summed up:
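Differentiated human HepaRG cells, plated 48 h, switched to serum-free induction medium and exposed in duplicate for 48 h to 8 half-log concentrations (top 100 uM) in 0.5% DMSO. SLCO1B1 mRNA by TaqMan qRT-PCR, normalized to ACTB/GAPDH/POLR2A.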

Read-out in assay [7]: sulfotransferase 2A1 (SULT2A1), SULT2A1 (gene 6822)
The assay can be described thus: LTEA_HepaRG_SULT2A1: Life Technologies and Expression Analysis (LTEA) Assay for sulfotransferase 2A1 (SULT2A1) using HepaRG (AID 2283531). The note with it: mRNA level, 48 h; actives raise or lower the signal. The essentials:
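Differentiated human HepaRG cells in serum-free induction medium were exposed for 48 h to eight half-log concentrations (top 100 uM, 0.5% DMSO). SULT2A1 mRNA was measured by qRT-PCR, normalized to ACTB, GAPDH and POLR2A, and fitted bidirectionally against DMSO.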

Read-out in assay [8]: Transforming Growth Factor (TGFA), TGFA (gene 7039)
The assay can be described thus: LTEA_HepaRG_TGFA: Life Technologies and Expression Analysis (LTEA) Assay for Transforming Growth Factor (TGFA) using HepaRG (AID 2283532). The note with it: mRNA level, 48 h; actives raise or lower the signal. Summed up: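 qRT-PCR read-out of TGFA transcript, normalized to three housekeeping genes, fitted bidirectionally against 0.5% DMSO baseline. Human HepaRG cultures received chemicals for 48 h at eight half-log concentrations, top 100 uM.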

Read-out in assay [9]: Transforming Growth Factor (TGFB1), TGFB1 (gene 7040)
The experiment in a line: LTEA_HepaRG_TGFB1: Life Technologies and Expression Analysis (LTEA) Assay for Transforming Growth Factor (TGFB1) Transporter using HepaRG (AID 2283533). The note with it: mRNA level, 48 h; actives raise or lower the signal. The essentials: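 Differentiated human HepaRG cells in serum-free induction medium were exposed in duplicate for 48 h to eight concentrations (top 100 uM, half-log steps, 0.5% DMSO). TGFB1 mRNA was quantified by qRT-PCR, normalized to ACTB, GAPDH, POLR2A, and fitted bidirectionally against DMSO.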

Read-out in a further assay: TIMP1, TIMP1 (gene 7076)
The assay can be described thus: LTEA_HepaRG_TIMP1: Life Technologies and Expression Analysis (LTEA) Assay for TIMP1 using HepaRG (AID 2283534).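 Further: TaqMan qRT-PCR signal normalized to ACTB GAPDH and POLR2A housekeeping genes.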 As to conditions: mRNA level, 48 h; actives raise or lower the signal. The essentials:
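Differentiated human HepaRG cells in serum-free induction medium were exposed 48 h to chemicals (8 half-log concentrations, top 100 uM, 0.5% DMSO). TIMP1 mRNA was quantified by TaqMan qRT-PCR, normalized to ACTB/GAPDH/POLR2A; bidirectional fit versus DMSO.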

Read-out in assay [10]: Tumor necrosis factor receptor 1 (TNFRSF1A), TNFRSF1A (gene 7132)
The assay can be described thus: LTEA_HepaRG_TNFRSF1A: Life Technologies and Expression Analysis (LTEA) Assay for Tumor necrosis factor receptor 1 (TNFRSF1A) using HepaRG (AID 2283535). As to conditions: mRNA level, 48 h; actives raise or lower the signal. The essentials:
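Differentiated human HepaRG cells were exposed in duplicate for 48 h in serum-free induction medium to eight concentrations (top 100 uM, half-log steps, 0.5% DMSO). TNFRSF1A mRNA was quantified by qRT-PCR, normalized to ACTB, GAPDH and POLR2A, then fitted bidirectionally against DMSO.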

Read-out in assay [11]: Cellular tumor antigen p53 (Homo sapiens) (UniProt P04637)
The assay can be described thus: LTEA_HepaRG_TP53: Life Technologies and Expression Analysis (LTEA) Assay for Tumor Protein P53 (TP53) using HepaRG (AID 2283537). As to conditions: mRNA level, 48 h; actives raise or lower the signal. Summed up:
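Read-out is TP53 transcript level by microfluidic qRT-PCR, normalised to three housekeeping genes and fitted bidirectionally against DMSO. Human HepaRG cells received compounds for 48 h, highest concentration 100 uM.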

Read-out in assay [12]: UDP glucuronosyltransferase (UGT1A1), UGT1A1 (gene 54658)
The experiment in a line: LTEA_HepaRG_UGT1A1: Life Technologies and Expression Analysis (LTEA) Assay for UDP glucuronosyltransferase (UGT1A1) using HepaRG (AID 2283538). As to conditions: mRNA level, 48 h; actives raise or lower the signal. The essentials:
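Cells are plated, cultured 48 h, switched to serum-free induction medium, then dosed 48 h at eight concentrations (max 100 uM, 0.5% DMSO). RNA is isolated and UGT1A1 expression measured by qRT-PCR; changes versus DMSO are fitted in both directions.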

Read-out in assay [13]: UDP glucuronosyltransferase (UGT1A6), UGT1A6 (gene 54578)
The experiment in a line: LTEA_HepaRG_UGT1A6: Life Technologies and Expression Analysis (LTEA) Assay for UDP glucuronosyltransferase (UGT1A6) using HepaRG (AID 2283539). As to conditions: mRNA level, 48 h; actives raise or lower the signal. The essentials:
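Human HepaRG cells were dosed for 48 h in serum-free induction medium with 0.5% DMSO vehicle, eight-point half-log series from 100 uM, in duplicate. UGT1A6 mRNA was measured by qRT-PCR, normalized to ACTB, GAPDH, POLR2A, and fitted bidirectionally against DMSO.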

Read-out in assay [14]: X-box binding protein 1 (XBP1), XBP1 (gene 7494)
The assay can be described thus: LTEA_HepaRG_XBP1: Life Technologies and Expression Analysis (LTEA) Assay for X-box binding protein 1 (XBP1) using HepaRG (AID 2283540). The note with it: mRNA level, 48 h; actives raise or lower the signal. The essentials:
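Differentiated human HepaRG cells in serum-free induction medium were exposed in duplicate for 48 h to eight half-log concentrations up to 100 uM in 0.5% DMSO. XBP1 mRNA was quantified by qRT-PCR, normalised to ACTB, GAPDH and POLR2A, with bidirectional fitting against DMSO.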

A short description of assay [15]: LTEA_HepaRG_LDH_cytotoxicity: Cytotoxicity Assessment in the Life Technologies and Expression Analysis (LTEA) Assay (AID 2283563; active means hit-call score of the fitted dose curve at least 0.9, where 1 is the maximum). Summed up: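 Differentiated human HepaRG cells, plated 48 h beforehand, were switched to serum-free induction medium and exposed for 48 h to eight half-log concentrations (top 100 uM) in 0.5% DMSO. LDH was measured in spent medium; activity was fitted relative to DMSO vehicle.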

Assay [16] can be described thus: ATG_XTT_Cytotoxicity: Cytotoxicity Assessment in the Attagene TRANS-FACTORIAL HepG2 Assay (AID 2283584; active means hit-call score of the fitted dose curve at least 0.9, where 1 is the maximum). Summed up: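 HepG2 human liver cells, transiently transfected with multiple GAL4-UAS reporter units, were dosed and read at 24 h by XTT as cell number. Loss of signal was fitted relative to DMSO negative control baseline.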
Read-out in assay [17]: NAD(P)H dehydrogenase [quinone] 1 (NQO1), NQO1 (gene 1728)
The assay can be described thus: LTEA_HepaRG_NQO1: Life Technologies and Expression Analysis (LTEA) Assay for NAD(P)H dehydrogenase [quinone] 1 (NQO1) using HepaRG (AID 2283526). As to conditions: mRNA level, 48 h; actives raise or lower the signal. Summed up:
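Transcript induction or suppression is quantified by qRT-PCR in human HepaRG liver cells dosed for 48 hours. Eight half-log concentrations topping at 100 uM are used, with 0.5% DMSO as vehicle and baseline.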

Records with an inconclusive call do not appear. Calls of active or inactive are those of the source. How the source made its calls, unless noted: active means hit-call score of the fitted dose curve at least 0.9, where 1 is the maximum; inactive means score below 0.9.

Chain of Nuclear factor erythroid 2-related factor 2 (Homo sapiens) (Q16236 whole entry, looked up): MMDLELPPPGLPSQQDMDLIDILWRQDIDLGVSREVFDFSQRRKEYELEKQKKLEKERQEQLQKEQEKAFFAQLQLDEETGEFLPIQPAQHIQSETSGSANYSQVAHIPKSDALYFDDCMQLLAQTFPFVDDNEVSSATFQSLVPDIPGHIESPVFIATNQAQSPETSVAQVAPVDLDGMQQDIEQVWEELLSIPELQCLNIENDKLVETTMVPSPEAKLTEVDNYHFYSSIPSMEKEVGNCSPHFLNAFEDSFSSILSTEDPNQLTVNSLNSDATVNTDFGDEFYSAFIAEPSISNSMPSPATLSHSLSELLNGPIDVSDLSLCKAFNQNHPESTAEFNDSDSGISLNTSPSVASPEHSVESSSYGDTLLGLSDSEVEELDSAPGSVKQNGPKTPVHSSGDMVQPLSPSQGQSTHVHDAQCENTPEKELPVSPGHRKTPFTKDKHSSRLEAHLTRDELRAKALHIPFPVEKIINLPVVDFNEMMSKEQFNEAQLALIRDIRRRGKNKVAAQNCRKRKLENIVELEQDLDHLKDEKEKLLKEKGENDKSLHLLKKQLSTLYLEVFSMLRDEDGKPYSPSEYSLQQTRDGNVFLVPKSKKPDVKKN
Chain of Cellular tumor antigen p53 (Homo sapiens) (P04637 whole entry, looked up): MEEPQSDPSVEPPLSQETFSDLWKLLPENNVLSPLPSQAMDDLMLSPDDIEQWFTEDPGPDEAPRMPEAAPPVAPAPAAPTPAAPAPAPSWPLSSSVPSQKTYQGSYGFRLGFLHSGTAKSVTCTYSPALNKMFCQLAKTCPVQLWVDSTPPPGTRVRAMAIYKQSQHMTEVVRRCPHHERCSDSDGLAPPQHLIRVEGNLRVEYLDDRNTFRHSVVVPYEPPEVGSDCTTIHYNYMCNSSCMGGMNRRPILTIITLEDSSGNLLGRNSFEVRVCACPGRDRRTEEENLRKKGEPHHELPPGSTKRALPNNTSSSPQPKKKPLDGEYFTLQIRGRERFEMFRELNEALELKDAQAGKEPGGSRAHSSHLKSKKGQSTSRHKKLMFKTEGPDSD
Chain of Signal transducer and activator of transcription 3 (Homo sapiens) (P40763 whole entry, looked up): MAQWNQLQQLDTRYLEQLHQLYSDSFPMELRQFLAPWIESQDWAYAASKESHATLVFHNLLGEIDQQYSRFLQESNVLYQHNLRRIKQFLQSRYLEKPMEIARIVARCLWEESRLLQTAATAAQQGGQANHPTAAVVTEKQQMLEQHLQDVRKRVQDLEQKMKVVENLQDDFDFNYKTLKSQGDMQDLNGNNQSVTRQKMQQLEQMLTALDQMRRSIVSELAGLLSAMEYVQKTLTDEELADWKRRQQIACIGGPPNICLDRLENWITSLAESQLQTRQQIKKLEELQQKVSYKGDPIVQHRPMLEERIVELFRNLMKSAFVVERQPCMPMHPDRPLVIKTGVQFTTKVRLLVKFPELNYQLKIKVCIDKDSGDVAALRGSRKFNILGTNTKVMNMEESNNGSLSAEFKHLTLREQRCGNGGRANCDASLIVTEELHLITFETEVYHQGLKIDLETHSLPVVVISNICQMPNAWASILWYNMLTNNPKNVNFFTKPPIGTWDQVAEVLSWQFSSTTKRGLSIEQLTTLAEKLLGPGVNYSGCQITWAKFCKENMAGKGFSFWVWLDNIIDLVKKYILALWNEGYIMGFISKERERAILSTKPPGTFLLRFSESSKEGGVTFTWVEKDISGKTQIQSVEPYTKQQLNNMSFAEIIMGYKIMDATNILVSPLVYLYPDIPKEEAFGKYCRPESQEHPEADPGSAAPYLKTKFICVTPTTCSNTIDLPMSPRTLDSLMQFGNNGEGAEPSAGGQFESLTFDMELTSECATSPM

For `Cc1ccc(S(=O)(=O)O)cc1C`, the call in [1], in assay [2], in [3], in assay [4], in assay [5] and in [6] was inactive. For the same molecule, the outcome in [7] is “inactive”; in assay [8], “inactive”; in assay [9], “inactive”; in the assay with TIMP1, TIMP1 (gene 7076), “inactive”; in assay [10], “inactive”; in assay [11], “inactive”. Also, the molecule was called inactive in [12], in assay [13], in assay [14], in [15] and in assay [16].
For `O=C1CCC(N2C(=O)c3ccccc3C2=O)C(=O)N1` (stereo not drawn), the molecule was classed as inactive in assay [1], in assay [2], in [17], in [3], in [4] and in assay [5]. The outcome in [6] is “inactive”; in [7], “inactive”; in assay [8], “inactive”; in assay [9], “inactive”; with TIMP1, TIMP1 (gene 7076), “inactive”; in assay [10], “inactive”. Further, the result in assay [11], in [12], in assay [13], in assay [15] and in assay [16] was inactive.
For the molecule `CN(C)c1ccc(Cc2ccc(N(C)C)cc2)cc1`, the molecule was called inactive in assay [1], in [2], in [3], in assay [4], in assay [5] and in assay [6]. For the same molecule, the outcome in assay [7] is “inactive”; in assay [8] it was “inactive”; in assay [9], “inactive”; with TIMP1, TIMP1 (gene 7076), “inactive”; in [10], “inactive”; in [11], “inactive”. For the same molecule, the call in [14] and in [15] was inactive. Besides, the AC50 was 11.5 µM (active) in [12] and 85.6 µM (active) in assay [13].
Consider `CC[C@H](C)C(=O)O[C@H]1C[C@@H](C)C=C2C=C[C@H](C)[C@H](CC[C@@H]3C[C@@H](O)CC(=O)O3)[C@H]21`, for which the molecule was classed as inactive in assay [1], in assay [2], in assay [3], in assay [4], in [5] and in [6]. The outcome is “inactive” in assay [7]; “inactive” in assay [8]; “inactive” in assay [9]; “inactive” in the assay with TIMP1, TIMP1 (gene 7076); “inactive” in assay [10]; “inactive” in [11]. The call in assay [13] and in [15] was inactive. Besides, the AC50 in [12] was 0.0554 µM (active).
Take `C1N2CN3CN1CN(C2)C3`: the call in assay [1], in assay [2], in assay [17], in assay [3], in [4] and in assay [5] was inactive. In addition, the outcome was “inactive” in assay [6]; “inactive” in assay [7]; “inactive” in [8]; “inactive” in assay [9]; “inactive” with TIMP1, TIMP1 (gene 7076); “inactive” in [10]. The call in assay [11], in [12], in assay [13], in assay [14], in [15] and in [16] was inactive.

Usually AC50 stands for the midpoint of the concentration-response curve, whichever way the signal moves.
